This passage reports growth results from PubChem BioAssay (NCI).

SMILES strings stand for the structures. About 83,000 compounds went through this panel and 20% of them were active in at least one assay; those are over-represented in the sample as a whole.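 Single-concentration screen, 48 h exposure, 96-well plates. Endpoint: percent growth. Below 10 = active.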 Values without a mark were called inactive. The source made the active and inactive calls.

Holding throughout (experiment): NCI-60 one-dose screen, 48 h (100 = growth as untreated, 0 = no growth, -100 = all killed)
Common to all, as to conditions: 10 µM unless noted

For test [1], the system named is NCI-H23 lung.
The subject of test [2] is NCI-H322M lung.
The test system of test [3] is HOP-62 NSCLC.
The test system of test [4] is NCI-H460 lung.
Test [5] has as its system HOP-92 NSCLC.
Test [6] deals with NCI-H522 lung.
Test [7] relates to A549/ATCC NSCLC.
Test [8] deals with 786-0 renal.
The test system of test [9] is COLO 205 colon.
In test [10] the test system is DU-145 prostate.

Turning to `COc1ccc(C(=O)Nc2ccc3nc(N4CCCCC4)cc(C)c3c2)cc1OC`, the growth in [1] was 96.8%; in test [2], 117%; in [3], 115%; in test [4], 51.9%; in test [5] it was 40.8%; in test [6], 98.3%. Besides, the growth in [7] is 85.2%; in [8] it was 85.4%; in test [9], 95.9%; in [10], 83.9%.
With `COc1ccc(/C=C2\NC(=O)NC2=O)cc1O`, the growth in test [1] was 98.1%; in test [2] it was 109%; in test [3] it was 108%; in [4], 98.4%; in test [5], 89.2%; in test [6], 98%. Moreover, the growth in test [7] was 99.1%; in [8], 97.8%; in [9] it was 117%; in test [10] it was 116%.
`O=C1/C(=C/c2ccc(O)cc2)COc2ccc(O)c(O)c21`: the growth in test [1] was 35.9%; in test [2], 79%; in test [3] it was 51.5%; in test [4], 8.73% (active); in [5], 52.7%; in [6], -47.7% (active). Further, the growth in test [7] was 34.5%; in test [8] it was 25.4%; in test [9], 91.8%; in test [10], 17%.
As to `COc1ccc(S(=O)(=O)N(Cc2ccc3c(n2)C=CC(C)(C)O3)C2CCC2)cc1OC`, the growth is -14.5% (active) in test [1]; -20.1% (active) in test [2]; 1.37% (active) in [3]; 1.79% (active) in test [4]; -19.6% (active) in test [5]; -27.7% (active) in test [6]. Besides, the growth in test [7] is -2.9% (active); in test [8], -26.5% (active); in [9], 0.159% (active); in test [10], -8.1% (active).
Regarding `CCOc1cccc(/C=N/NC(=O)C(=O)Nc2cccc(C(F)(F)F)c2)c1O`, the growth in test [1] was 43.4%; in test [2], 30.7%; in [3], 39.1%; in [4], 15.2%; in test [5], 43.8%; in test [6], -0.686% (active). Also, the growth in test [7] is 21.3%; in test [8] it was 23%; in test [9], 11.5%; in [10], 39.8%.
Turning to `Oc1c(CN2CCN(c3ccccc3F)CC2)cc(Br)c2cccnc12`, the growth in test [1] is 44.6%; in [2], 16.7%; in [3] it was -75% (active); in [4], -73.1% (active); in test [5] it was -5.84% (active); in test [6], -65% (active). Moreover, the results for the growth in test [7], in [8] and in test [10] were -65% (active), -83.5% (active) and -32% (active), respectively.
Regarding `C#CCn1cc(C=C2C(=O)NC(=O)NC2=O)c2cc(Cl)ccc21`, the growth in [1] is 90.5%; in [2], 87.6%; in [3] it was 95.5%; in test [4], 63.1%; in test [5], 88.7%; in [6], 71.7%. The growth in test [7] is 96.1%; in test [8] it was 106%; in [10] it was 87.6%.
Regarding `Cn1cc(-c2ccc3ncc(-c4ccc(CC(=O)Nc5cc(C(C)(C)C)no5)cc4)nc3c2)cn1`, the growth was 36.6% in test [1]; 20.6% in test [2]; 42.5% in test [3]; 22.8% in [4]; 46.3% in [5]; 41.6% in test [6]. Moreover, the growth in test [7] is 33.7%; in test [8], 39.2%; in [10], 34.3%.
In the case of `CCOC(=O)c1cc2c(n1Cc1cccc(OC)c1)-c1oncc1CCC2`, the growth in [1] is 36.4%; in [2] it was 74.8%; in [3], 39.9%; in test [4] it was 17.9%; in test [5] it was 67.4%; in test [6] it was 14.5%. In addition, the growth was 42.3% in test [7], 51.7% in test [8], -17.5% (active) in test [9] and 23.3% in test [10].
In the case of `CCCCN1CCN(c2ccc3nc(-c4ccc5nc(-c6ccc(C(F)(F)F)cc6)[nH]c5c4)[nH]c3c2)CC1`, the growth is -85.1% (active) in test [1]; -94.1% (active) in test [2]; -78.5% (active) in test [3]; -79.9% (active) in test [4]; -13.5% (active) in [5]; -38.2% (active) in test [6]. The growth in test [7] was -71.9% (active); in test [8], -84.9% (active); in [10] it was -95.5% (active).
With `O=C1c2cc(Cl)ccc2Oc2cc([N+](=O)[O-])ccc2N1c1ccc(F)cc1F`, the growth in test [1] is 94.1%; in test [2], 92.5%; in [3] it was 87.8%; in test [4], 93.2%; in test [5] it was 98.9%; in test [6], 49.9%. Also, the growth in test [7] was 66.7%; in [8], 93.6%; in test [10], 89.8%.
For `O=C1c2cc(I)ccc2Oc2cc([N+](=O)[O-])ccc2N1c1ccc(Cl)cc1F`, the growth in test [1] is 87.7%; in test [2] it was 93.4%; in [3] it was 89.9%; in test [4], 90.4%; in test [5] it was 88.3%; in test [6], 65.7%. For the same compound, the growth in [7] is 78.2%; in test [8] it was 98%; in [9], 106%; in test [10], 97.9%.
Take `COc1cc2nc(NC3CCCC3)nc(NC3CCN(C(C)C)CC3)c2cc1OC`: the growth in test [1] is 88.7%; in test [2], 100%; in test [3], 89.3%; in test [4], 71.8%; in test [5], 47.8%; in test [6], 62.6%. The growth in test [7] was 75.7%; in test [8], 80.7%; in [10], 74.8%.
As for `Oc1ccc(-c2nc(-c3ccc4oc5ccc(-c6[nH]c(-c7ccc(O)cc7)nc6-c6ccccc6)cc5c4c3)c(-c3ccccc3)[nH]2)cc1`, the growth in [1] is 43.9%; in [2], 78.6%; in test [3], 73.3%; in [4], 59.1%; in test [5], 25.7%; in [6], 59.4%. Also, the growth in [7] was 65.8%; in [8], 86.4%; in test [9], 53.8%; in test [10], 89%.
